# Measured values as given in PubChem BioAssay (NCATS).
# Results filed as inconclusive are left out. Values without a mark were called inactive. The source made the active and inactive calls. Calls follow the shape of the dose curve; as a rule, active = well fitted curve in the direction sought with a large enough effect; inconclusive = small, poorly fitted or top-dose-only effect, or another doubt; inactive = no such curve, though single readings can be large; an effect the other way counts as inactive or inconclusive.
# What was measured:
# [1] = qHTS of pediatric cancer cell lines to identify multiple opportunities for drug repurposing: Primary screen for SJ-GBM2 cells (AID 1347091)
# Outline: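 Eight- or eleven-point concentration series, 48 h treatment at 37 degrees C in growth media; readout CellTiter-Glo luminescence. Potency and efficacy were taken from the concentration-response curves.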
# [2] = qHTS of pediatric cancer cell lines to identify multiple opportunities for drug repurposing: Primary screen for A673 cells (AID 1347092); also: nearly all actives have a fitted effect of over 45% in size
# Outline: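 Cells are plated, rested 5 h, dosed by pintool, incubated 48 h, then lysed with CellTiter-Glo and read by luminescence. DMSO is the neutral control; bortezomib at 2.3 uM final is the positive control.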
# [3] = qHTS of pediatric cancer cell lines to identify multiple opportunities for drug repurposing: Primary screen for SK-N-MC cells (AID 1347093)
# Outline: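 Metabolically active cells were quantified by ATP-dependent luminescence (CellTiter-Glo, 15 min at room temperature) following 48 h treatment. Cells had been plated at 500-1,000 per well and settled for 5 h beforehand.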
# [4] = qHTS of pediatric cancer cell lines to identify multiple opportunities for drug repurposing: Primary screen for BT-37 cells (AID 1347094)
# Outline: (§1)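 Phenotypic viability qHTS, 48 h compound exposure, CellTiter-Glo luminescence read-out; multi-concentration dosing so that potency and efficacy derive directly from the primary screen's curves.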
# [5] = qHTS of pediatric cancer cell lines to identify multiple opportunities for drug repurposing: Primary screen for NB-EBc1 cells (AID 1347095)
# Outline: as §1
# [6] = qHTS of pediatric cancer cell lines to identify multiple opportunities for drug repurposing: Primary screen for U-2 OS cells (AID 1347096); also: nearly all actives have a fitted effect of over 50% in size
# Outline: (§2)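 Cells (500-1,000/well) in growth media were settled 5 h at 37 degrees C, then given compounds for 48 h. Viability was read as CellTiter-Glo luminescence. Primary runs used MIPE at 11 points (0.78 nM-46 µM) and NPC at 8 points (0.59 nM-46 µM); follow-ups used 11 points.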
# [7] = qHTS of pediatric cancer cell lines to identify multiple opportunities for drug repurposing: Primary screen for Saos-2 cells (AID 1347097); also: nearly all actives have a fitted effect of over 40% in size
# Outline: as §1
# [8] = qHTS of pediatric cancer cell lines to identify multiple opportunities for drug repurposing: Primary screen for SK-N-SH cells (AID 1347098); also: nearly all actives have a fitted effect of over 65% in size
# Outline: (§3)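 Cells (500-1,000/well) rested 5 h, then received compounds for 48 h; metabolically active cells were measured by CellTiter-Glo luminescence. Final concentrations spanned up to 46 µM (MIPE, 11-point) or 0.59 nM-46 µM (NPC, 8-point) in primary screens, 11-point in follow-ups.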
# [9] = qHTS of pediatric cancer cell lines to identify multiple opportunities for drug repurposing: Primary screen for NB1643 cells (AID 1347099); also: nearly all actives have a fitted effect of over 50% in size
# Outline: as §1
# [10] = qHTS of pediatric cancer cell lines to identify multiple opportunities for drug repurposing: Primary screen for LAN-5 cells (AID 1347100)
# Outline: as §2
# [11] = qHTS of pediatric cancer cell lines to identify multiple opportunities for drug repurposing: Primary screen for BT-12 cells (AID 1347101); also: nearly all actives have a fitted effect of over 25% in size
# Outline: as §3
# [12] = qHTS of pediatric cancer cell lines to identify multiple opportunities for drug repurposing: Primary screen for Rh18 cells (AID 1347102); also: nearly all actives have a fitted effect of over 65% in size
# Outline: as §2
# [13] = qHTS of pediatric cancer cell lines to identify multiple opportunities for drug repurposing: Primary screen for OHS-50 cells (AID 1347103); also: nearly all actives have a fitted effect of over 40% in size
# Outline: as §3
# [14] = qHTS of pediatric cancer cell lines to identify multiple opportunities for drug repurposing: Primary screen for MG 63 (6-TG R) cells (AID 1347105); also: nearly all actives have a fitted effect of over 50% in size
# Outline: as §1
# [15] = qHTS of pediatric cancer cell lines to identify multiple opportunities for drug repurposing: Primary screen for control Hh wild type fibroblast cells (AID 1347106); also: nearly all actives have a fitted effect of over 55% in size
# Outline: as §2
# [16] = qHTS of pediatric cancer cell lines to identify multiple opportunities for drug repurposing: Primary screen for Rh30 cells (AID 1347107); also: nearly all actives have a fitted effect of over 75% in size
# Outline: as §2
# [17] = qHTS of pediatric cancer cell lines to identify multiple opportunities for drug repurposing: Primary screen for Rh41 cells (AID 1347108); also: nearly all actives have a fitted effect of over 70% in size
# Outline: as §1
# [18] = qHTS of pediatric cancer cell lines to identify multiple opportunities for drug repurposing: Primary screen for RD cells (AID 1347104); also: nearly all actives have a fitted effect of over 55% in size
# Outline: as §1
# [19] = qHTS of pediatric cancer cell lines to identify multiple opportunities for drug repurposing: Confirmatory screen for A673 cells (AID 1347110);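 also: cells exposed to compound for 48 h before the viability read; nearly all actives have a fitted effect of over 65% in size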
# Outline: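 Cells plated at 500-1,000/well were treated five hours later with multi-point dilutions up to 46 µM final. After two days, CellTiter-Glo was added and luminescence read.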
# [20] = qHTS of pediatric cancer cell lines to identify multiple opportunities for drug repurposing: Confirmatory screen for NB1643 cells (AID 1347109); also: nearly all actives have a fitted effect of over 45% in size
# Outline: as §2
# Potency is read from the fitted curve at half-maximal effect.
Compound,Potency [1],Potency [2],Potency [3],Potency [4],Potency [5],Potency [6],Potency [7],Potency [8],Potency [9],Potency [10],Potency [11],Potency [12],Potency [13],Potency [14],Potency [15],Potency [16],Potency [17],Potency [18],Potency [19],Potency [20]
CC(C)(C)[N+]([O-])=Cc1ccc(S(=O)(=O)O)cc1S(=O)(=O)O,inactive,inactive,inactive,inactive,inactive,inactive,inactive,inactive,inactive,inactive,inactive,inactive,inactive,inactive,inactive,inactive,inactive,,,
CC(C)C[C@H](NC(=O)CNC(=O)c1cc(Cl)ccc1Cl)B1OC(=O)CC(CC(=O)O)(C(=O)O)O1 (stereo partly drawn),148 nM (active),11.8 nM (active),83.3 nM (active),344 nM (active),469 nM (active),743 nM (active),372 nM (active),215 nM (active),372 nM (active),118 nM (active),217 nM (active),,193 nM (active),148 nM (active),1050 nM (active),1480 nM (active),296 nM (active),332 nM (active),293 nM (active),
COc1ccc2cc([S+]([O-])Cc3ncc(C)c(OC)c3C)nc2c1,inactive,inactive,inactive,inactive,inactive,inactive,inactive,inactive,inactive,inactive,inactive,inactive,,,inactive,inactive,inactive,inactive,,
CC(C)N1[N]C(=C2C=c3cc(O)ccc3=N2)c2c(N)ncnc21,93.5 nM (active),1480 nM (active),148 nM (active),344 nM (active),590 nM (active),14800 nM (active),5260 nM (active),19200 nM (active),18700 nM (active),5900 nM (active),485 nM (active),5900 nM (active),273 nM (active),1180 nM (active),,5900 nM (active),,1660 nM (active),4140 nM (active),
COc1ccc(Nc2cc(-c3cnc(N)nc3)nc(N3CCOCC3)n2)cn1,4180 nM (active),5900 nM (active),372 nM (active),13700 nM (active),2960 nM (active),14800 nM (active),1180 nM (active),7640 nM (active),2960 nM (active),4180 nM (active),21700 nM (active),6620 nM (active),385 nM (active),,,5900 nM (active),2960 nM (active),4180 nM (active),9270 nM (active),8270 nM (active)
O=C(CCCCCCC(=O)Nc1cccnc1)NO,7430 nM (active),11800 nM (active),2960 nM (active),19300 nM (active),4180 nM (active),11800 nM (active),13200 nM (active),6070 nM (active),2960 nM (active),2640 nM (active),10900 nM (active),4690 nM (active),4320 nM (active),18700 nM (active),,18700 nM (active),11800 nM (active),16600 nM (active),,
COc1cc([C@@H]2c3cc4c(cc3[C@@H](O[C@@H]3O[C@@H]5CO[C@@H](c6cccs6)O[C@@H]5[C@H](O)[C@@H]3O)[C@H]3COC(=O)[C@H]23)OCO4)cc(OC)c1O,118 nM (active),372 nM (active),93.5 nM (active),217 nM (active),37.2 nM (active),3720 nM (active),590 nM (active),5410 nM (active),132 nM (active),37.2 nM (active),6110 nM (active),,485 nM (active),,,,,2960 nM (active),657 nM (active),
COC1=C2C[C@@H](C)C[C@H](OC)[C@@H](O)[C@@H](C)C=C(C)[C@H](OC(N)=O)[C@@H](OC)C=CC=C(C)C(=O)NC(=CC1=O)C2=O,743 nM (active),4690 nM (active),1050 nM (active),4320 nM (active),743 nM (active),inactive,inactive,2410 nM (active),4180 nM (active),8330 nM (active),6110 nM (active),5900 nM (active),6850 nM (active),14800 nM (active),,,7430 nM (active),5260 nM (active),2610 nM (active),
CNC(=O)c1ccc(Nc2cc(Nc3ccccc3S(=O)(=O)C(C)C)c3cc[nH]c3n2)nc1,1050 nM (active),2350 nM (active),743 nM (active),7690 nM (active),1480 nM (active),18700 nM (active),1660 nM (active),4820 nM (active),5260 nM (active),93.5 nM (active),4850 nM (active),9350 nM (active),544 nM (active),,inactive,,5900 nM (active),5900 nM (active),1170 nM (active),
CC(=O)NCC(=O)N1[C@H]2CC[C@H]1c1cc(Nc3ncc(C(F)(F)F)c(NC4CCC4)n3)ccc12,83.3 nM (active),3720 nM (active),118 nM (active),24300 nM (active),66.2 nM (active),inactive,743 nM (active),1080 nM (active),1180 nM (active),33.2 nM (active),,,344 nM (active),2350 nM (active),,,1480 nM (active),2350 nM (active),4140 nM (active),
OC[C@H]1OC(O)C[C@@H](O)[C@H]1O (stereo partly drawn),inactive,inactive,inactive,inactive,inactive,inactive,inactive,inactive,inactive,inactive,inactive,inactive,inactive,inactive,inactive,inactive,inactive,inactive,,
C=C(C)[C@@H]1CC[C@]2(C)CC[C@]3(C)[C@H](CC[C@@H]4[C@@]5(C)CC[C@H](O)C(C)(C)[C@H]5CC[C@]43C)[C@@H]12,inactive,inactive,inactive,inactive,inactive,inactive,inactive,inactive,inactive,inactive,inactive,inactive,inactive,inactive,inactive,inactive,inactive,inactive,,
O=C(C=Cc1ccc(CN(CCO)CCc2c[nH]c3ccccc23)cc1)NO,118 nM (active),235 nM (active),105 nM (active),385 nM (active),148 nM (active),469 nM (active),372 nM (active),541 nM (active),166 nM (active),93.5 nM (active),611 nM (active),105 nM (active),243 nM (active),590 nM (active),2350 nM (active),1180 nM (active),372 nM (active),372 nM (active),369 nM (active),
CN[C@H](CC(C)C)C(=O)N[C@H]1C(=O)N[C@@H](CC(N)=O)C(=O)N[C@@H]2C(=O)N[C@H]3C(=O)N[C@H](C(=O)N[C@H](C(=O)O)c4cc(O)cc(O)c4-c4cc3ccc4O)[C@H](O)c3ccc(c(Cl)c3)Oc3cc2cc(c3O[C@@H]2O[C@H](CO)[C@@H](O)[C@H](O)[C@@H]2O[C@H]2C[C@](C)(N)[C@H](O)[C@H](C)O2)Oc2ccc(cc2Cl)[C@H]1O,inactive,inactive,inactive,inactive,inactive,inactive,inactive,inactive,inactive,inactive,inactive,inactive,inactive,inactive,inactive,inactive,inactive,inactive,,
O=C(C=CC=Cc1ccc2c(c1)OCO2)N1CCCCC1,inactive,inactive,inactive,inactive,inactive,inactive,inactive,inactive,inactive,inactive,inactive,inactive,inactive,inactive,inactive,inactive,inactive,inactive,16500 nM (active),
C[N+]1(C)[C@@H]2C[C@@H](OC(=O)C(O)(c3cccs3)c3cccs3)C[C@H]1[C@@H]1O[C@@H]12,inactive,inactive,inactive,inactive,inactive,inactive,inactive,inactive,inactive,inactive,inactive,inactive,inactive,inactive,inactive,inactive,inactive,,,
CO[C@@H]1[C@@H](O)[C@H](O)[C@@H](n2c3c(Cl)cccc3c3c4c(c5c6cccc(Cl)c6[nH]c5c32)C(=O)NC4=O)O[C@@H]1CO,166 nM (active),235 nM (active),66.2 nM (active),273 nM (active),93.5 nM (active),4690 nM (active),296 nM (active),1210 nM (active),418 nM (active),118 nM (active),1370 nM (active),2090 nM (active),306 nM (active),,inactive,,2350 nM (active),,827 nM (active),
C=CC1=C(C(=O)O)N2C(=O)[C@@H](NC(=O)C(=NO)c3csc(N)n3)[C@H]2SC1,inactive,inactive,inactive,inactive,inactive,inactive,inactive,inactive,inactive,inactive,inactive,inactive,inactive,inactive,inactive,inactive,,inactive,,
O=c1ccn([C@@H]2O[C@H](CO)[C@H](O)[C@@H]2F)c(=O)[nH]1,inactive,23500 nM (active),8330 nM (active),inactive,inactive,inactive,inactive,9610 nM (active),inactive,inactive,inactive,inactive,,inactive,,,,,,
CC(=O)N[C@H]1[C@@H]([C@H](O)[C@H](O)CO)OC(C(=O)O)=C[C@@H]1N=C(N)N,inactive,inactive,inactive,inactive,inactive,inactive,inactive,inactive,inactive,inactive,inactive,,inactive,,inactive,inactive,,,,
Cn1c(Nc2ccc(C(F)(F)F)cc2)nc2cc(Oc3ccnc(-c4ncc(C(F)(F)F)[nH]4)c3)ccc21,662 nM (active),2350 nM (active),187 nM (active),2430 nM (active),14800 nM (active),14800 nM (active),2960 nM (active),7640 nM (active),11800 nM (active),10500 nM (active),8630 nM (active),,,,,inactive,,4180 nM (active),,
